This is part of a sample that, as a whole, favours compounds with a hit. Of some 83,000 tested, about 20% had one in any assay.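 Interpretation: 100, growth as untreated; towards 0, rising growth inhibition; 0, no net growth; 0 to -100, cell death. Compounds scoring below 10 were considered active.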 Values without a mark were called inactive. The source made the active and inactive calls.
How the values were obtained:
Test in all cases: NCI-60 one-dose screen, 48 h (100 = growth as untreated, 0 = no growth, -100 = all killed)
T-47D breast = settings: 10 µM unless noted
BT-549 breast = settings: 10 µM unless noted
MDA-MB-435 melanoma = settings: 10 µM unless noted
SW-620 colon = settings: 10 µM unless noted
MCF7 breast = settings: 10 µM unless noted
HCT-116 colon = settings: 10 µM unless noted
HCC-2998 colon = settings: 10 µM
KM12 colon = settings: 10 µM unless noted

Structure (SMILES)	growth (T-47D breast)	growth (BT-549 breast)	growth (MDA-MB-435 melanoma)	growth (SW-620 colon)	growth (MCF7 breast)	growth (HCT-116 colon)	growth (HCC-2998 colon)	growth (KM12 colon)
CCOc1cc2ncc(C#N)c(Nc3ccc(F)c(Cl)c3)c2cc1NC(=O)/C=C/CN(C)C	-41.1% (active)	-35.8% (active)	-87.2% (active)	-53.8% (active)	-41.7% (active)	-79.7% (active)	-49.2% (active)	-83.8% (active)
Cc1cc(Nc2ncnc3ccc(NC4=NC(C)(C)CO4)cc23)ccc1Oc1ccn2ncnc2c1	32.3%	42.4%	43.9%	18.2%	21.4%	16.1%	18.9%	21.3%
CNC(=O)c1cc(Oc2ccc(NC(=O)Nc3ccc(Cl)c(C(F)(F)F)c3)c(F)c2)ccn1	-34.5% (active)	-31.3% (active)	-57% (active)	-8.01% (active)	-26.6% (active)	-37.3% (active)	-80.8% (active)	-32.3% (active)
C=CC[n+]1c(/C=C/C=C2\N(C)c3ccccc3C2(C)C)sc2ccc(OC)cc21	12.1%	14.6%	12.8%	19.9%	6.97% (active)	11.6%	30.2%	13.4%
Nc1c(C(=O)c2ccccc2)sc2nc(-c3cccs3)ccc12	41.8%	59.6%	-5.48% (active)	28.4%	34.2%	13.3%	32.3%	28.3%
COc1ccc2c(CCc3ccc(Cl)cc3)c3[n+](cc2c1OC)CCc1cc2c(cc1-3)OCO2	24.9%	18.5%	1.77% (active)	73.2%	60.4%	36.5%	36.2%	34.4%
Cc1ccc(N=C2CSc3nnc(-c4csc5c4CCCC5)n3N2)cc1	48.2%	31.3%	-25.1% (active)	29.9%	21.4%	13.9%	30.3%	24%
COc1cc2ncnc(Nc3ccc(O)cc3)c2cc1OC	53.9%	80%	91.6%	112%	90.4%	75.3%	100%	89.7%
CO[C@H]1C[C@@H]2CC[C@@H](C)[C@@](O)(O2)C(=O)C(=O)N2CCCC[C@H]2C(=O)O[C@H]([C@H](C)C[C@@H]2CC[C@@H](OCCO)[C@H](OC)C2)CC(=O)[C@H](C)/C=C(\C)[C@@H](O)[C@H](OC)C(=O)[C@H](C)C[C@H](C)\C=C/C=C/C=C/1C	7.51% (active)	42.3%	56.4%	53.7%	35.8%	64.3%	66%	55.3%
Cn1nccc1Nc1nccc(-c2ccn([C@H](CO)c3ccc(Cl)c(F)c3)c(=O)c2)n1	104%	93.6%	55.4%	62.7%	93.1%	52.5%	36.9%	82.8%
Cc1ccc(NC(=O)NC(=O)CSc2nc3ccccc3nc2C)cc1	40.9%	59.9%	74.1%	78.3%	52.4%	17.1%	72.1%	76.5%
COc1cc2cc(NCc3ccc(F)cc3)nc(C)c2cc1OC	53.2%	29%	24.6%	21.8%	68.6%	9.34% (active)	42.3%	42.3%
Cc1nc(N)sc1-c1ccnc(Nc2ccc(N3CCOCC3)cc2)n1	29.8%	17.3%	67.2%	41.4%	27.2%	26.2%	77.8%	23.7%
CS(=O)(=O)N1CCN(Cc2cc3nc(-c4cccc5[nH]ncc45)nc(N4CCOCC4)c3s2)CC1	-21.7% (active)	18.2%	22.4%	38.8%	5.28% (active)	28.3%	22.8%	16.3%
COc1c(OCCCN2CCOCC2)ccc2c3n(c(=NC(=O)c4cnc(N)nc4)nc12)CCN3	-24% (active)	-5.84% (active)	4.22% (active)	20.5%	11.9%	13.8%	-15.7% (active)	-2.1% (active)
